Experimental data: PubChem BioAssay (NCI)
Several values for one entry are separate records, joined by “and”; a condition that tells them apart may be missing. Equal entries are not always repeated. The panel holds about 83,000 compounds, 20% with a hit somewhere; the sample as a whole holds those more often.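 Results are percent growth after 48 hours of single-concentration exposure. 100 means growth as in untreated cells, lower positive values show inhibition; negative values down to -100 show cell death.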 Unmarked numbers belong to inactive results. Activity calls are given as the source filed them. The calls were made as follows: active = growth percent below 10; inactive = the rest.

Assays:
Test in all cases: NCI-60 one-dose screen, 48 h (100 = growth as untreated, 0 = no growth, -100 = all killed)
[1] = system: NCI-H23 lung; conditions: 10 µM unless noted
[2] = system: NCI-H226 lung; conditions: 10 µM unless noted
[3] = system: NCI-H322M lung; conditions: 10 µM unless noted
[4] = system: HOP-62 NSCLC; conditions: 10 µM unless noted
[5] = system: NCI-H460 lung; conditions: 10 µM unless noted
[6] = system: NCI-H522 lung; conditions: 10 µM unless noted
[7] = system: A549/ATCC NSCLC; conditions: 10 µM unless noted
[8] = system: 786-0 renal; conditions: 10 µM unless noted
[9] = system: COLO 205 colon; conditions: 10 µM unless noted
[10] = system: DU-145 prostate; conditions: 10 µM unless noted
[11] = system: K-562 leukemia; conditions: 10 µM unless noted
[12] = system: MALME-3M melanoma; conditions: 10 µM unless noted
[13] = system: MDA-MB-231 breast; conditions: 10 µM unless noted
[14] = system: RXF 393 renal; conditions: 10 µM unless noted
[15] = system: SF-268 CNS; conditions: 10 µM unless noted
[16] = system: SF-295 CNS; conditions: 10 µM unless noted
[17] = system: SF-539 CNS; conditions: 10 µM unless noted
[18] = system: UACC-257 melanoma; conditions: 10 µM unless noted
[19] = system: M14 melanoma; conditions: 10 µM unless noted
[20] = system: HOP-92 NSCLC; conditions: 10 µM

SMILES	growth [1]	growth [2]	growth [3]	growth [4]	growth [5]	growth [6]	growth [7]	growth [8]	growth [9]	growth [10]	growth [11]	growth [12]	growth [13]	growth [14]	growth [15]	growth [16]	growth [17]	growth [18]	growth [19]	growth [20]
CCC1(O)CC(OC2CC(N(C)C)C(OC3CC4OC5CC(=O)C(C)OC5OC4C(C)O3)C(C)O2)c2c(cc3c(c2O)C(=O)c2c(O)ccc(O)c2C3=O)C1C(=O)OC (stereo unspecified)	-52.5% (active)	-8.6% (active)	-32.4% (active)	-26% (active)	-26.3% (active)	-75.4% (active)	1.52% (active)	-35.6% (active)	-52.1% (active)	-12.7% (active)	-39.7% (active)	-95.3% (active)	-5.87% (active)	-1.64% (active)	-14.3% (active)	-32.7% (active)	-55.6% (active)	-3.52% (active)	-95% (active)	
CC1=C2C(=O)[C@H]3[C@@H](CC=C4C[C@@H](O)CC[C@@]43C)[C@@H]2CC[C@]12O[C@@H]1C[C@H](C)CN[C@H]1[C@H]2C	106%	95.3%	86.4%	50.9%	100%		89.7%	127%	103%	151%	154%	84.6%	105%	98.8%	105%	93.3%	101%	104%	92.9%	
NCCc1ccc(OCc2ccccc2)c(OCc2ccccc2)c1	87.6%	103%	85.4%	87.3%	60.6%			84.2%	13.5%	97.3%	30.8%	106%	79.2%	62.2%	89.2%	97.1%	93.1%		102%	-2.74% (active)
CC[C@@]1(O)C[C@H](OC2CC(N(C)C)C(O)C(C)O2)c2c(O)c3c(c(O)c2[C@H]1OC1CC(N(C)C)C(O)C(C)O1)C(=O)c1cccc(O)c1C3=O (stereo partly specified)	-37.2% (active)	-16.2% (active)	-31.5% (active)	-20.2% (active)	-4.36% (active)	-65% (active)	1.57% (active)	-2.72% (active)	-20.5% (active)	-4.8% (active)	-28.5% (active)	-93.7% (active)	-9.74% (active)	0.503% (active)	-19.3% (active)	-27.2% (active)	-48.9% (active)	2.59% (active)	-87.2% (active)	
CO[C@H](/C(C)=C/C=C/C(C)=C/c1coc(C)n1)[C@H](C)[C@H]1C[C@@H](O)[C@@]2(C)O[C@H]2/C=C/[C@@H](C)[C@@H]2C[C@@H](CC(=O)O2)C[C@H]2O[C@@H]2C(=O)O1	24.4%	34.8%	42.9%	11.1%	8.2% (active)	-33.1% (active)	42.9%	15.6%	-28.7% (active)	-18.9% (active)	-31.6% (active)	15.2%	25.9%	13.7%	32.5%	-13.3% (active)	-19.2% (active)	19.1%	-0.709% (active)	
CC[n+]1c(-c2ccccc2)c2cc(N)ccc2c2ccc(N)cc21	-9.43% (active)	25.2%	25.9%	1.84% (active)	3.56% (active)	-28.2% (active)	30.2%	15.6%	-27.9% (active)	9.09% (active)	39%	-25% (active)	33.1%	-16.7% (active)	-26.3% (active)	13.6%	-12.7% (active)	-19.3% (active)	33%	
Oc1cccc2cccnc12	102% and 109% and 104%	94.5% and 98.1% and 98.6%	104% and 111% and 95.5%	94.7% and 98.3% and 104%	83.7% and 104% and 102%	10.8% and 103%	100% and 105% and 111%	106% and 105%	65% and 105% and 102%	82% and 108% and 111%	44.2% and 106% and 102%	96.3% and 98.2%	92.9% and 109% and 101%	95.7% and 104% and 112%	80% and 101%	99.7% and 108% and 115%	113% and 90.2%	80.1% and 98.6% and 111%	76% and 102% and 94.3%	89.1%
